The results in this text go back to publication PMC7862700, “An all-to-all approach to the identification of sequence-specific readers for epigenetic DNA modifications on cytosine”.

What all share (assay): DAPPL (digital affinity profiling via proximity ligation, sequencing); 10 mM Tris-HCl pH 7.5, 50 mM NaCl, 1 mM DTT, 4% glycerol, room temperature, 30 min; GST-TFs on glutathione beads, 16-mer random dsDNA library, 0.1% formaldehyde crosslink after washing; high values mean tight binding
Common to all, as to conditions: protein: recombinant; tags: N-terminal GST; dsDNA, one strand shown

For one test, the target named is T1, FLI1 (Homo sapiens, UniProt Q01543 1-452).
T1 sequence: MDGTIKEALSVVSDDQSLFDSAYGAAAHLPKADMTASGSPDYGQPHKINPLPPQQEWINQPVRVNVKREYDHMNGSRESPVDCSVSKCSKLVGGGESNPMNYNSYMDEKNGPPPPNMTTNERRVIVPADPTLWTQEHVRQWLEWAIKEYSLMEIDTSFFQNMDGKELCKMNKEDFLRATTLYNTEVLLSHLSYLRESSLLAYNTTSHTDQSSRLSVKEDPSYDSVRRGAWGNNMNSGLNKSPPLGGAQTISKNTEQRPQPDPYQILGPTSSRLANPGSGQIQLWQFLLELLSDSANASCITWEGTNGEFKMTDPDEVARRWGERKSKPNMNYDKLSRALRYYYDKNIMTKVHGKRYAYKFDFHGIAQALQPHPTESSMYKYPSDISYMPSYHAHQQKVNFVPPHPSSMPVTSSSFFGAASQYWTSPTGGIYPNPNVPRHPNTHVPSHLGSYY
In short, it runs like this: (§1)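 A tag-only sample was pooled with DNA-barcoded human transcription factors that had been expressed in yeast as GST fusions and captured on glutathione beads. The pools were incubated for 30 min at room temperature with 200 nmole of a random double-stranded 16-mer DNA library in Tris/NaCl/DTT/glycerol buffer, then washed, crosslinked with 0.1% formaldehyde, proximity-ligated (BsaI/T4 ligase, 1 h, 37 °C), PCR-amplified and sequenced on an Illumina NextSeq500. Binding signal is each hexamer's read frequency for a factor divided by its frequency for the tag-only sample.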

The target in another test is T2, ELK1 (Homo sapiens, UniProt P19419 1-428).
T2 sequence: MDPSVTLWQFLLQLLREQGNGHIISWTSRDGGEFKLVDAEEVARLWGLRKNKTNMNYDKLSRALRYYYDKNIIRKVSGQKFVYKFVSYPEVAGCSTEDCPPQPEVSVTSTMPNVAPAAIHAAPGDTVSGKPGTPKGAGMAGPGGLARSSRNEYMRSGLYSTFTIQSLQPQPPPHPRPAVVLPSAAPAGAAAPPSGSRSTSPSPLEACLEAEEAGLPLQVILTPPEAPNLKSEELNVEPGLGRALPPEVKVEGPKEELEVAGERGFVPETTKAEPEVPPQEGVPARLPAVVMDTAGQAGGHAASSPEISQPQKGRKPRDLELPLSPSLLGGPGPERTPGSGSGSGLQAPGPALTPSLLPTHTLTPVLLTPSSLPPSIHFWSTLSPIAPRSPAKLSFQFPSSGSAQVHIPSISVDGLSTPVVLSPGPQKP
The procedure, abridged:
as §1

In a further test the target is T3, GABPA (Homo sapiens, UniProt Q06546 1-454).
T3 sequence: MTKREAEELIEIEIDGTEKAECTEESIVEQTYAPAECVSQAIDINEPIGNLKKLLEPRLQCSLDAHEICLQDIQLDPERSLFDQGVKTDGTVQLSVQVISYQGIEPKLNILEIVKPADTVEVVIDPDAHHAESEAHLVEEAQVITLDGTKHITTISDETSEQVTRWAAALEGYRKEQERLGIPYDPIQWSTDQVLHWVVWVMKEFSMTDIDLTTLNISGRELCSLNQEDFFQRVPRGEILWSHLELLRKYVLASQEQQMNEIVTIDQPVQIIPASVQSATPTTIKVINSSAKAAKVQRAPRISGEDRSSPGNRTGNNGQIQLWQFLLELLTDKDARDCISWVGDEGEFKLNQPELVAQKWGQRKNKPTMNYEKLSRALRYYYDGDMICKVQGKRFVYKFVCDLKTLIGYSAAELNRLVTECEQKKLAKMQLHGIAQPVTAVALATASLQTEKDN
The procedure, abridged: as §1

The target of another test is T4, ERG (Homo sapiens, UniProt P11308 1-479).
T4 sequence: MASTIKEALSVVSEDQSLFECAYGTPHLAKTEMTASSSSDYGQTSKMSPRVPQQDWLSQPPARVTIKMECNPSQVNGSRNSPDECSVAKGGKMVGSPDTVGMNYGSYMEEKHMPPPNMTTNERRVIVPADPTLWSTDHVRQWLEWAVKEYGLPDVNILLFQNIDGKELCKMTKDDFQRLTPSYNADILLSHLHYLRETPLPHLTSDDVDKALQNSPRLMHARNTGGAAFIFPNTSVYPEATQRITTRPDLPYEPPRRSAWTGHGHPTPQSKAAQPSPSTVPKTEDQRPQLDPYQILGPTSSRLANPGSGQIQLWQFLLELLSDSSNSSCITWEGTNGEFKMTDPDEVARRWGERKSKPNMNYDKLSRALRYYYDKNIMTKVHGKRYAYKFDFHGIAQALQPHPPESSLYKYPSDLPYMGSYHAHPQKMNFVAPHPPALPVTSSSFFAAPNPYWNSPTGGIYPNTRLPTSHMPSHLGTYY
The procedure, abridged: as §1

In another test the target is ELF1 (Homo sapiens, UniProt P32519 1-619). In short, it runs like this: as §1
ELF1, sequence (P32519 whole entry): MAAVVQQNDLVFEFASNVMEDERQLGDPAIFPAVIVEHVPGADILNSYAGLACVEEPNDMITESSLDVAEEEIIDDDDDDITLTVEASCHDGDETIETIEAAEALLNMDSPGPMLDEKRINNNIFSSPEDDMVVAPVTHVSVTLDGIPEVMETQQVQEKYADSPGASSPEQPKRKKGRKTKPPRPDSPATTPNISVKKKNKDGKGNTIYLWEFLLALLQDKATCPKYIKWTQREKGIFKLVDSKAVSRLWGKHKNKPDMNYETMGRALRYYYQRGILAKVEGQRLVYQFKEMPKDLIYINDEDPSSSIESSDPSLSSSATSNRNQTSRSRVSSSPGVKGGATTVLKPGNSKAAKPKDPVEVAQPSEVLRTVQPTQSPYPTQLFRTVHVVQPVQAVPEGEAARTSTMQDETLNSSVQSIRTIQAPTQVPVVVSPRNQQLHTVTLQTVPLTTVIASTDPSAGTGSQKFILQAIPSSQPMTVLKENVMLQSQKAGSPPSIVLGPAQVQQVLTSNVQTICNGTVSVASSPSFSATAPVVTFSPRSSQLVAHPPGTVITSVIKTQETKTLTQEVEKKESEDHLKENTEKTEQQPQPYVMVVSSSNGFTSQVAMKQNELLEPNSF
The target in a further test is T5, EHF (Homo sapiens, UniProt Q9NZC4 1-300).
T5 sequence: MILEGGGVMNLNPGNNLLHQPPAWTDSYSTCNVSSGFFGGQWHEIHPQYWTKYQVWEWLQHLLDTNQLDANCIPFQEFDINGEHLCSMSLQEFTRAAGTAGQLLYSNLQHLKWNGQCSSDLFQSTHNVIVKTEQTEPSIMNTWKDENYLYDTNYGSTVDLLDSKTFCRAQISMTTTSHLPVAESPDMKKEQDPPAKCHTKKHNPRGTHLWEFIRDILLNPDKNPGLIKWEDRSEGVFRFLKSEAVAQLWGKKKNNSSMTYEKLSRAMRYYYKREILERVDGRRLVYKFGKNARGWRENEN
In short, it runs like this:
as §1

In another test the target is SPI1 (Homo sapiens, UniProt P17947 1-270). The procedure, abridged: as §1
Another test has as its target SPIB (Homo sapiens, UniProt Q01892 1-262). The procedure, abridged: as §1
The next test deals with T6, ELK3 (Homo sapiens, UniProt P41970 1-407).
T6 sequence: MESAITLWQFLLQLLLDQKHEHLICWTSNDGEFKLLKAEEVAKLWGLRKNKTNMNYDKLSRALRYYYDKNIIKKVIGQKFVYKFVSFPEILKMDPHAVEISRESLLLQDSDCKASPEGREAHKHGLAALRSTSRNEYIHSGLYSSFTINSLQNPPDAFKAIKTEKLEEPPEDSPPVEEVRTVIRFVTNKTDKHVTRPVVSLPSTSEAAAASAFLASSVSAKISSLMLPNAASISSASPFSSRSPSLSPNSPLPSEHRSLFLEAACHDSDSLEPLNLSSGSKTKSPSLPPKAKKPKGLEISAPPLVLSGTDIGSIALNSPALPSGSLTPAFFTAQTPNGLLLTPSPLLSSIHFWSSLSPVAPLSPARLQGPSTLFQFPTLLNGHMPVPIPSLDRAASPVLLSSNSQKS
The procedure, abridged:
as §1

SPIB, sequence (Q01892 whole entry): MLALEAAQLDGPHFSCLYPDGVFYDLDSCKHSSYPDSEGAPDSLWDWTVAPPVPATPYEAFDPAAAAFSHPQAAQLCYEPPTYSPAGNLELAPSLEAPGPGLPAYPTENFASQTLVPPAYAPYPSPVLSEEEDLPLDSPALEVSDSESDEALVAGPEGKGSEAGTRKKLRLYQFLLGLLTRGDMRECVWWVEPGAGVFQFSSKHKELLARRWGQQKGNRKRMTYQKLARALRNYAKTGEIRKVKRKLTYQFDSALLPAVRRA

Regarding CCTCAG, the binding signal was 1.17 fold enrichment (6-mer frequency, TF over GST control) in the test with FLI1; 1.23 fold enrichment (6-mer frequency, TF over GST control) with ELK1; 1.35 fold enrichment (6-mer frequency, TF over GST control) with GABPA; 1.21 fold enrichment (6-mer frequency, TF over GST control) with ERG; 1.27 fold enrichment (6-mer frequency, TF over GST control) with ELF1; 1.17 fold enrichment (6-mer frequency, TF over GST control) in the test with EHF. The binding signal with SPI1 is 1.17 fold enrichment (6-mer frequency, TF over GST control); in the test with SPIB it was 1.35 fold enrichment (6-mer frequency, TF over GST control); with ELK3, 1.24 fold enrichment (6-mer frequency, TF over GST control).
As to AACCCT, the binding signal with FLI1 is 1.31 fold enrichment (6-mer frequency, TF over GST control); with ELK1 it was 1.4 fold enrichment (6-mer frequency, TF over GST control); in the test with GABPA, 1.29 fold enrichment (6-mer frequency, TF over GST control); with ERG it was 1.23 fold enrichment (6-mer frequency, TF over GST control); with ELF1 it was 1.35 fold enrichment (6-mer frequency, TF over GST control); with EHF, 1.18 fold enrichment (6-mer frequency, TF over GST control). Also, the binding signal with SPI1 is 1.32 fold enrichment (6-mer frequency, TF over GST control); with SPIB it was 1.29 fold enrichment (6-mer frequency, TF over GST control); with ELK3, 1.5 fold enrichment (6-mer frequency, TF over GST control).
Regarding TCTAAA, the binding signal with FLI1 was 1.24 fold enrichment (6-mer frequency, TF over GST control); with ELK1, 1.22 fold enrichment (6-mer frequency, TF over GST control); with GABPA, 1.26 fold enrichment (6-mer frequency, TF over GST control); in the test with ERG it was 1.24 fold enrichment (6-mer frequency, TF over GST control); in the test with ELF1 it was 1.21 fold enrichment (6-mer frequency, TF over GST control); with EHF, 1.2 fold enrichment (6-mer frequency, TF over GST control). Further, the binding signal is 1.18 fold enrichment (6-mer frequency, TF over GST control) with SPI1; 1.16 fold enrichment (6-mer frequency, TF over GST control) with SPIB; 1.2 fold enrichment (6-mer frequency, TF over GST control) in the test with ELK3.
ACTTTT: the binding signal in the test with FLI1 is 1.43 fold enrichment (6-mer frequency, TF over GST control); in the test with ELK1 it was 1.32 fold enrichment (6-mer frequency, TF over GST control); with GABPA, 1.34 fold enrichment (6-mer frequency, TF over GST control); in the test with ERG, 1.21 fold enrichment (6-mer frequency, TF over GST control); with ELF1 it was 1.21 fold enrichment (6-mer frequency, TF over GST control); in the test with EHF, 1.21 fold enrichment (6-mer frequency, TF over GST control). The binding signal with SPI1 was 1.26 fold enrichment (6-mer frequency, TF over GST control); in the test with SPIB, 1.34 fold enrichment (6-mer frequency, TF over GST control); in the test with ELK3 it was 1.14 fold enrichment (6-mer frequency, TF over GST control).
Take GATATA: the binding signal with FLI1 is 1.12 fold enrichment (6-mer frequency, TF over GST control); in the test with ELK1, 1.06 fold enrichment (6-mer frequency, TF over GST control); with GABPA, 1.15 fold enrichment (6-mer frequency, TF over GST control); with ERG it was 1.13 fold enrichment (6-mer frequency, TF over GST control); with ELF1, 1.09 fold enrichment (6-mer frequency, TF over GST control); with EHF it was 1.18 fold enrichment (6-mer frequency, TF over GST control). For the same sequence, the binding signal with SPI1 was 1.09 fold enrichment (6-mer frequency, TF over GST control); in the test with SPIB, 1.06 fold enrichment (6-mer frequency, TF over GST control); with ELK3 it was 1.17 fold enrichment (6-mer frequency, TF over GST control).
In the case of TGCGAT, the binding signal with FLI1 is 1.12 fold enrichment (6-mer frequency, TF over GST control); in the test with ELK1, 1.12 fold enrichment (6-mer frequency, TF over GST control); with GABPA it was 1.28 fold enrichment (6-mer frequency, TF over GST control); with ERG it was 1.18 fold enrichment (6-mer frequency, TF over GST control); with ELF1, 1.16 fold enrichment (6-mer frequency, TF over GST control); with EHF, 1.19 fold enrichment (6-mer frequency, TF over GST control). The binding signal was 1.2 fold enrichment (6-mer frequency, TF over GST control) with SPI1; 1.08 fold enrichment (6-mer frequency, TF over GST control) with SPIB; 1.31 fold enrichment (6-mer frequency, TF over GST control) with ELK3.
For the sequence AATGGC, the binding signal with FLI1 is 1.32 fold enrichment (6-mer frequency, TF over GST control); with ELK1 it was 1.33 fold enrichment (6-mer frequency, TF over GST control); with GABPA, 1.37 fold enrichment (6-mer frequency, TF over GST control); in the test with ERG, 1.43 fold enrichment (6-mer frequency, TF over GST control); with ELF1, 1.39 fold enrichment (6-mer frequency, TF over GST control); with EHF, 1.5 fold enrichment (6-mer frequency, TF over GST control). Also, the binding signal is 1.39 fold enrichment (6-mer frequency, TF over GST control) in the test with SPI1; 1.37 fold enrichment (6-mer frequency, TF over GST control) with SPIB; 1.26 fold enrichment (6-mer frequency, TF over GST control) in the test with ELK3.
As for CCCCCT, the binding signal was 1.22 fold enrichment (6-mer frequency, TF over GST control) with FLI1; 1.26 fold enrichment (6-mer frequency, TF over GST control) in the test with ELK1; 1.25 fold enrichment (6-mer frequency, TF over GST control) in the test with GABPA; 1.21 fold enrichment (6-mer frequency, TF over GST control) with ERG; 1.33 fold enrichment (6-mer frequency, TF over GST control) in the test with ELF1; 1.26 fold enrichment (6-mer frequency, TF over GST control) with EHF. Moreover, the binding signal in the test with SPI1 was 1.19 fold enrichment (6-mer frequency, TF over GST control); in the test with SPIB it was 1.24 fold enrichment (6-mer frequency, TF over GST control); with ELK3, 1.32 fold enrichment (6-mer frequency, TF over GST control).
